# Results as given in ChEMBL document CHEMBL1961873, “Compounds: GSK PKIS; Assays: Nanosyn kinase panel” (2012).
# Experiments:
# [1] = molecular target: Sphingosine kinase 1 (Homo sapiens) (UniProt Q9NYA1); conditions: at 1 µM;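 also: mean SPHK1 inhibition value reported from the GSK PKIS kinase panel screen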
# [2] = molecular target: T1, Sphingosine kinase 2 (Homo sapiens) (UniProt Q9NRA0); conditions: at 0.1 µM
# T1 sequence (whole entry): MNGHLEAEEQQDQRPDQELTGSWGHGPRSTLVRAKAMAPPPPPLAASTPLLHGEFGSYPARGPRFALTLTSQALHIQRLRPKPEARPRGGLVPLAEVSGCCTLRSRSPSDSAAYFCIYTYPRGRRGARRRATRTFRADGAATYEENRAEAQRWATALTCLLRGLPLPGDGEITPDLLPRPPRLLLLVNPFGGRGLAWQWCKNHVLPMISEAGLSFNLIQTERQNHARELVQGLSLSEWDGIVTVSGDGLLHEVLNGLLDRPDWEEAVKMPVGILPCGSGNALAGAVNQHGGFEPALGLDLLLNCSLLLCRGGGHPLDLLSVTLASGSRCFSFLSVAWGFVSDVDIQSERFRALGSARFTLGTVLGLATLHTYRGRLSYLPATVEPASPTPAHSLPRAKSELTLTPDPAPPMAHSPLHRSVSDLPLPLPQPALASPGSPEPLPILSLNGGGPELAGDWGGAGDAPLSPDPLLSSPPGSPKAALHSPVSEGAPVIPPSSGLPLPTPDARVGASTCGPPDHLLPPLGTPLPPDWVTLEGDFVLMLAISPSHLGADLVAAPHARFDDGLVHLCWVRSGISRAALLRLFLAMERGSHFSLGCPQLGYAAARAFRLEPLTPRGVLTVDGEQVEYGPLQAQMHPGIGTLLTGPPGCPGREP
# [3] = molecular target: T1, Sphingosine kinase 2 (Homo sapiens); conditions: at 1 µM
# [4] = molecular target: Casein kinase II subunit alpha (Homo sapiens) (UniProt P68400); conditions: at 0.1 µM
# [5] = molecular target: Casein kinase II subunit alpha (Homo sapiens) (UniProt P68400); conditions: at 1 µM
# [6] = molecular target: T2, Inhibitor of nuclear factor kappa-B kinase subunit alpha (Homo sapiens) (UniProt O15111); conditions: at 0.1 µM
# T2 sequence (whole entry): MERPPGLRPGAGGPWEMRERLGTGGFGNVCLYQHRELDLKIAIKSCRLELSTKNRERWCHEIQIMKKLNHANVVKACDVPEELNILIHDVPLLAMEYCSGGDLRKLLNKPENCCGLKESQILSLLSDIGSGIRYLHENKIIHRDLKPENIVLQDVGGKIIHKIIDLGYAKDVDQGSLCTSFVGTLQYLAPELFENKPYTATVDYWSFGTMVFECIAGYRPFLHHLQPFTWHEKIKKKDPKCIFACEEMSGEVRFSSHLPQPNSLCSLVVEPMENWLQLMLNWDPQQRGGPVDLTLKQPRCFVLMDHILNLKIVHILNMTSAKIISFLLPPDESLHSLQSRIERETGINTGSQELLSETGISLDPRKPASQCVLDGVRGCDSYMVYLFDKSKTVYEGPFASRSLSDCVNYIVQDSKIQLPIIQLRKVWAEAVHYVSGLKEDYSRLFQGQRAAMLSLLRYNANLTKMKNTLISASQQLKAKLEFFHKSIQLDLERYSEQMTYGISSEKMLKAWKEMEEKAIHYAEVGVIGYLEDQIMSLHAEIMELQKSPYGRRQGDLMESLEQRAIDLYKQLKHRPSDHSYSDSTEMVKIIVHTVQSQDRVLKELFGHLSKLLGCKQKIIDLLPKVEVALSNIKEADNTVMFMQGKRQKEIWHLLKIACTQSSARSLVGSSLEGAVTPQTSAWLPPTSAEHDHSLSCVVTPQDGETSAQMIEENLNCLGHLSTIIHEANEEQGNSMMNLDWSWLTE
# [7] = molecular target: T2, Inhibitor of nuclear factor kappa-B kinase subunit alpha (Homo sapiens); conditions: at 1 µM
# [8] = molecular target: T3, Inhibitor of nuclear factor kappa-B kinase subunit beta (Homo sapiens) (UniProt O14920); conditions: at 0.1 µM
# T3 sequence (whole entry): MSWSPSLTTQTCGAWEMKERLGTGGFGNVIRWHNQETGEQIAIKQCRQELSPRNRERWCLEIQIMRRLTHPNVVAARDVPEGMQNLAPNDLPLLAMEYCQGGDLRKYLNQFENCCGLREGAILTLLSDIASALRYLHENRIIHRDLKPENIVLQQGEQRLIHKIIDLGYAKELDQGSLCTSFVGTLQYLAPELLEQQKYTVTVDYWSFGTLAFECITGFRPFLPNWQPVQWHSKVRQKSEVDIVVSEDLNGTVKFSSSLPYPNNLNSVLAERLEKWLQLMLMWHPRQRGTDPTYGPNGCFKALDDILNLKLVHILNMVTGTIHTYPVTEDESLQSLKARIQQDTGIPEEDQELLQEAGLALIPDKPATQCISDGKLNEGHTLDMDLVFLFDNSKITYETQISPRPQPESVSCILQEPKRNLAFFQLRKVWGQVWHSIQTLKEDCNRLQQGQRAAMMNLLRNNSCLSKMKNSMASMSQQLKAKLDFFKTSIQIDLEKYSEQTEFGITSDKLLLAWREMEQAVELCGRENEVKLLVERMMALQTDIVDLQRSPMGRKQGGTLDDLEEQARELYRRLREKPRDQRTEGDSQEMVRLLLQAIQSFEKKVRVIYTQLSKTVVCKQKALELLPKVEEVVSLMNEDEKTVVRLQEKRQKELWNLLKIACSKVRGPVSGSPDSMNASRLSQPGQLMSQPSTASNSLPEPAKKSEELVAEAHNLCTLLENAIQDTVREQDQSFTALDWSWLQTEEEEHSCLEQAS
# [9] = molecular target: T3, Inhibitor of nuclear factor kappa-B kinase subunit beta (Homo sapiens); conditions: at 1 µM
# [10] = molecular target: T4, Inhibitor of nuclear factor kappa-B kinase subunit epsilon (Homo sapiens) (UniProt Q14164); conditions: at 0.1 µM
# T4 sequence (whole entry): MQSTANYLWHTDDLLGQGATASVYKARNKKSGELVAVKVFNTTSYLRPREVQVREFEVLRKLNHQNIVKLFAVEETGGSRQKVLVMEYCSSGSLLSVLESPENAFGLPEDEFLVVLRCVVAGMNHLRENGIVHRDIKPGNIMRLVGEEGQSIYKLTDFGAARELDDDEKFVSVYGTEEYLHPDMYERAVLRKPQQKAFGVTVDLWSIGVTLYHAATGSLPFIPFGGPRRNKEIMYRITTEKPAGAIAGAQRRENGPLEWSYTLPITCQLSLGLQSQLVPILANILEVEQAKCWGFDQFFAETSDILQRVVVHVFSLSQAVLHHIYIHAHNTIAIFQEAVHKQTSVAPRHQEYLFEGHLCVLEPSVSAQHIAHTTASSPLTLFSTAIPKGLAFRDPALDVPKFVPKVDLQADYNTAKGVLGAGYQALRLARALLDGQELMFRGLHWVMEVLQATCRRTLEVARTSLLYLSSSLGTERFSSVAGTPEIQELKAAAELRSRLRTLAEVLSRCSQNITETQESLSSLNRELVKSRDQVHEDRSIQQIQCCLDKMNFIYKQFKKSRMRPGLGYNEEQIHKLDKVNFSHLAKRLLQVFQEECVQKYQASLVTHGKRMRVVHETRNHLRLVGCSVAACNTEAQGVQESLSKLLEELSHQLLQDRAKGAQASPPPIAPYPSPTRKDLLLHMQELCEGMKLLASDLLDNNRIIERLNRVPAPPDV
# [11] = molecular target: T4, Inhibitor of nuclear factor kappa-B kinase subunit epsilon (Homo sapiens); conditions: at 1 µM
# [12] = molecular target: T5, Serine/threonine-protein kinase Nek1 (Homo sapiens) (UniProt Q96PY6); conditions: at 0.1 µM
# T5 sequence (whole entry): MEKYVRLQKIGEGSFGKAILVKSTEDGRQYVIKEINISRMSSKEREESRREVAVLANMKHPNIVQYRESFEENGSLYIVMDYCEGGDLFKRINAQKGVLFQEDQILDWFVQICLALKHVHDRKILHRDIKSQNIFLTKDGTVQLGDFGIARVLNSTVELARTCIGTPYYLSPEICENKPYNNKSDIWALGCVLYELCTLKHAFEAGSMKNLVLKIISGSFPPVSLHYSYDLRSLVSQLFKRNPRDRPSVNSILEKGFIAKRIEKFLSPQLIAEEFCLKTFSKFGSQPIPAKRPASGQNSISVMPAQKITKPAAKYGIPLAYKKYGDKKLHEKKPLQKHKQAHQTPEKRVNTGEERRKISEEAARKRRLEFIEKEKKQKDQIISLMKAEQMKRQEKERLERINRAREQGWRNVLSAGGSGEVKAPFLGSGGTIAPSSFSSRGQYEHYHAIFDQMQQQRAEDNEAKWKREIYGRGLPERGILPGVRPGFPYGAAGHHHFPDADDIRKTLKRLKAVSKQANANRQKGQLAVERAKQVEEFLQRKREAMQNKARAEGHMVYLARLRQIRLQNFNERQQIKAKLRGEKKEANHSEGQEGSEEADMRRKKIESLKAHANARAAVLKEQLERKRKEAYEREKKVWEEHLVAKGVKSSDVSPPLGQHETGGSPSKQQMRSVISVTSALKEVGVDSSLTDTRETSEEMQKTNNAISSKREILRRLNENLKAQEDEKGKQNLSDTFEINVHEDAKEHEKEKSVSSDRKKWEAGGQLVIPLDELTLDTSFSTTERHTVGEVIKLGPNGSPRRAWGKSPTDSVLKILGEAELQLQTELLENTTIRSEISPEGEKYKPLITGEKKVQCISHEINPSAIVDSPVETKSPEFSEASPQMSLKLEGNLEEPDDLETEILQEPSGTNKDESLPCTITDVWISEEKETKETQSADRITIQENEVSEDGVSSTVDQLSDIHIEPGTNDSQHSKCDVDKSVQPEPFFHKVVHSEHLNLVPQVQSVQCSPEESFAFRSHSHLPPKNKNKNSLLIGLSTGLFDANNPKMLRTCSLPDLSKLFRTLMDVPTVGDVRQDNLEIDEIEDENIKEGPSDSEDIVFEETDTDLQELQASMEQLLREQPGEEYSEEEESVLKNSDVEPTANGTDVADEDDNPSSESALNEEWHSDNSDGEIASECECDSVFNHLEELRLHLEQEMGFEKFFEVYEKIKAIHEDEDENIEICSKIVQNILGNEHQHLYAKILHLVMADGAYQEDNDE
# [13] = molecular target: T5, Serine/threonine-protein kinase Nek1 (Homo sapiens); conditions: at 1 µM
# [14] = molecular target: T6, Serine/threonine-protein kinase Nek2 (Homo sapiens) (UniProt P51955); conditions: at 0.1 µM
# T6 sequence (whole entry): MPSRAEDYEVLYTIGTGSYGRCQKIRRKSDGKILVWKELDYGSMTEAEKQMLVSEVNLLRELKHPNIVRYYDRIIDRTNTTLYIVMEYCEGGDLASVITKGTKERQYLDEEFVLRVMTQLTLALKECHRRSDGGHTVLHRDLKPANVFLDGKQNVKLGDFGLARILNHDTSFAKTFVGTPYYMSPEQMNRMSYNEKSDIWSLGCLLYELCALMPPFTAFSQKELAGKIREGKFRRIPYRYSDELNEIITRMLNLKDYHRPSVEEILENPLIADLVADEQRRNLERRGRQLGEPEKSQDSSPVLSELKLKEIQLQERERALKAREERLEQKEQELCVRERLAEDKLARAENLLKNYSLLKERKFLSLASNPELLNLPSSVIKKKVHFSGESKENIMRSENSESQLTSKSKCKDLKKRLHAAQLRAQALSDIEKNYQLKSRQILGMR
# [15] = molecular target: T6, Serine/threonine-protein kinase Nek2 (Homo sapiens); conditions: at 1 µM
# [16] = molecular target: Serine/threonine-protein kinase Nek6 (Homo sapiens) (UniProt Q9HC98); conditions: at 0.1 µM
# [17] = molecular target: Serine/threonine-protein kinase Nek6 (Homo sapiens) (UniProt Q9HC98); conditions: at 1 µM
# [18] = molecular target: Serine/threonine-protein kinase Nek7 (Homo sapiens) (UniProt Q8TDX7); conditions: at 0.1 µM
# [19] = molecular target: Serine/threonine-protein kinase Nek7 (Homo sapiens) (UniProt Q8TDX7); conditions: at 1 µM
# [20] = molecular target: T7, Serine/threonine-protein kinase Nek9 (Homo sapiens) (UniProt Q8TD19); conditions: at 0.1 µM;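 also: reported value is the mean percent inhibition of NEK9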
# T7 sequence (whole entry): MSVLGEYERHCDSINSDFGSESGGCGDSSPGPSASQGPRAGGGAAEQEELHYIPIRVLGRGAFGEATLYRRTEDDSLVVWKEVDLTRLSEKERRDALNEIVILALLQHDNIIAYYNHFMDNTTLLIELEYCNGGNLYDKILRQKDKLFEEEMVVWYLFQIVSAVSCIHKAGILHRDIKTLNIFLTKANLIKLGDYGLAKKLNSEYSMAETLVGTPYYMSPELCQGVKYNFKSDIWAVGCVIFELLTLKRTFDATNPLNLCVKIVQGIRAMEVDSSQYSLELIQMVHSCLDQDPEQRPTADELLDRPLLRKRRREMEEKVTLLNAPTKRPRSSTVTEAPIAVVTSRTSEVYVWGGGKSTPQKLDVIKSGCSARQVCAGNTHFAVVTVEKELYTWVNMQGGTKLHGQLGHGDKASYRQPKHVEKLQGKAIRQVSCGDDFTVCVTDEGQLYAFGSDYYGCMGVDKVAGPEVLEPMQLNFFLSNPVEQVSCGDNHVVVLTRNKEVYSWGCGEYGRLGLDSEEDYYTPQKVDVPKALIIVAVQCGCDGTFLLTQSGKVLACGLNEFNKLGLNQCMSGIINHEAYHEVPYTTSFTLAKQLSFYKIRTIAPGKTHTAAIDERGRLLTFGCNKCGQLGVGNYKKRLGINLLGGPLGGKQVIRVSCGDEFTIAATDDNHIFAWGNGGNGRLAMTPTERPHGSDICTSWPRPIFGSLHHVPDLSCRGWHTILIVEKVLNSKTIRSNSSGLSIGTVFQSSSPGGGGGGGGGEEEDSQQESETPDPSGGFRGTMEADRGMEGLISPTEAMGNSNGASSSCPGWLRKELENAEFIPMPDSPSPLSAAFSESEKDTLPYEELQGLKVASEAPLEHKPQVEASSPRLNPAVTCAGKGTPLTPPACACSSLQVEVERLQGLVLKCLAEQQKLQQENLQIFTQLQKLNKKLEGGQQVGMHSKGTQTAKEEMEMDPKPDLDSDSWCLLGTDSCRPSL
# Casein kinase II subunit alpha (Homo sapiens), sequence (P68400 whole entry, looked up): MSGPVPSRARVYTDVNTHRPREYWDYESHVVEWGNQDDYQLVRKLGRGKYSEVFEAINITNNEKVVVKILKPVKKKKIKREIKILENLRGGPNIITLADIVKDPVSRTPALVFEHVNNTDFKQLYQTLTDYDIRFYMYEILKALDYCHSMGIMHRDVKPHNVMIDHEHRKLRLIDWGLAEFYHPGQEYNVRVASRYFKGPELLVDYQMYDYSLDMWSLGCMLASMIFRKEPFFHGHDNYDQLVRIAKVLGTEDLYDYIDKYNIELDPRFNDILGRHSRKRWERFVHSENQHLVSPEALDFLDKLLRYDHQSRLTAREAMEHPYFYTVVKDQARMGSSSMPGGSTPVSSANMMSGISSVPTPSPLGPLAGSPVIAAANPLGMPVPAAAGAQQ
# Serine/threonine-protein kinase Nek6 (Homo sapiens), sequence (Q9HC98 whole entry): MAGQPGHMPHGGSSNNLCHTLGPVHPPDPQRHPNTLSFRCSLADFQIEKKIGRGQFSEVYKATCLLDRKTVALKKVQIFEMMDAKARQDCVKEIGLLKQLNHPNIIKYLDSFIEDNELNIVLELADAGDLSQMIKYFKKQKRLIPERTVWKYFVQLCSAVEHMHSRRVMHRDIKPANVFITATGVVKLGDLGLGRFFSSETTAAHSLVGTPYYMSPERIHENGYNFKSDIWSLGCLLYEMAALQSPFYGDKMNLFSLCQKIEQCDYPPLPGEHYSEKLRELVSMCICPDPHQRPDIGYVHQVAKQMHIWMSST
# Serine/threonine-protein kinase Nek7 (Homo sapiens), sequence (Q8TDX7 whole entry, looked up): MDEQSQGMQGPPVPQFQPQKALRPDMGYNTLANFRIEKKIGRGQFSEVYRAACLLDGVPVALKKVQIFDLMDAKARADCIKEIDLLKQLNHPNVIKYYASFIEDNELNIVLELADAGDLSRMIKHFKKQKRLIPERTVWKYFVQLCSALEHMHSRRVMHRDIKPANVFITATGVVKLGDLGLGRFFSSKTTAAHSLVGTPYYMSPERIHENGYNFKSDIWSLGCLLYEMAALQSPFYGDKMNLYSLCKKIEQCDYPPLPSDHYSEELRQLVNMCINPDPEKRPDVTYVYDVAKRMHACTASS
# Sphingosine kinase 1 (Homo sapiens), sequence (Q9NYA1 whole entry): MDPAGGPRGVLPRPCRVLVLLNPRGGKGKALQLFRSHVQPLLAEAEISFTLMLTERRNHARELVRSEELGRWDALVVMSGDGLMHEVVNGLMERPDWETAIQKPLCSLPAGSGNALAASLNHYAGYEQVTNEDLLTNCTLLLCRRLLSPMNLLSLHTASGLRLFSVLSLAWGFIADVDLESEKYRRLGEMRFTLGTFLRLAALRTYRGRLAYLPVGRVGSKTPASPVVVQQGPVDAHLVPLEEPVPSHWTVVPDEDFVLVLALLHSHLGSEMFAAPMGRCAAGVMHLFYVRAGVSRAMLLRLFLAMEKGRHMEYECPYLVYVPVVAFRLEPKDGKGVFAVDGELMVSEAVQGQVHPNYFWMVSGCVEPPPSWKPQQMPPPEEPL
Compound,inhibition [1] [%],inhibition [2] [%],inhibition [3] [%],inhibition [4] [%],inhibition [5] [%],inhibition [6] [%],inhibition [7] [%],inhibition [8] [%],inhibition [9] [%],inhibition [10] [%],inhibition [11] [%],inhibition [12] [%],inhibition [13] [%],inhibition [14] [%],inhibition [15] [%],inhibition [16] [%],inhibition [17] [%],inhibition [18] [%],inhibition [19] [%],inhibition [20] [%]
NCc1ccc(-c2nc(-c3ccc(Cl)c(O)c3)c(-c3ccncc3)[nH]2)cc1,-0.71,-0.06,0,0.86,1.53,3.45,-3.91,1.08,0.02,1.2,-0.03,0.3,1.09,-2.48,0.73,-0.93,-1.57,1.75,1.7,7.64
CN(C)c1cc2c(Nc3ccc4nc(Cc5ccccc5)[nH]c4c3)ncnc2cn1,-4.39,-0.89,-0.82,3.31,1.45,9.26,9.4,7.48,6.68,17.5,16.6,2.45,3.05,6.53,8.34,3.19,-0.04,6.44,4.66,14.3
